# Records with an inconclusive call do not appear. The source made the active and inactive calls. How the source made its calls: active means hit-call score of the fitted dose curve at least 0.9, where 1 is the maximum; inconclusive means response in the unintended direction; inactive means score below 0.9.
# Assay: Tanguay_ZF_120hpf_BRAI_legacy: (Legacy) Oregon State University Tanguay Lab 120 Hour Post-fertilization zebrafish Assay for Brain Malformation (AID 2283641)
# Protocol: Tanguay_ZF_120hpf_legacy is a whole embryo, multiplexed endpoint assay using zebrafish larvae exposed for 120 hours post fertilization on a 96-well plate.Tanguay_ZF_120hpf_BRAI_legacy is one of one assay component(s) measured or calculated from the Tanguay_ZF_120hpf_legacy assay. It is designed to make measurements of zebrafish development as detected with brightfield microscopy of developing zebrafish embryos.Data from the assay component Tanguay_ZF_120hpf_BRAI_legacy was analyzed into 1 assay endpoints. This assay endpoint, Tanguay_ZF_120hpf_BRAI_legacy, was analyzed in the positive analysis fitting direction relative to DMSO as the negative control and baseline of activity. Using a type of morphology reporter, gain-of-signal activity can be used to understand changes in developmentals as they relate to the whole embryo. To generalize the intended target to other relatable targets, this assay endpoint is annotated to the zebrafish development intended target family, where the subfamily is brain morphogenesis.
# Zebrafish husbandry: Tropical 5D wild-type adult zebrafish were housed in at an approximate density of 1000 per 100 gallon tank at the Sinnhuber Aquatic Research Laboratory, Oregon State University, Corvallis, OR. Each tank was kept at standard laboratory conditions of 28C on a 14-h light/10-h dark photoperiod in fish water consisting of reverse osmosis water supplemented with a commercially available salt (Instant Ocean). Spawning funnels were placed into the tanks the night prior, and embryos were collected and staged. […] Ten microliters of each row of dilution plate 2 was added to 2 exposure plates. The final DMSO concentration used was 0.64% (vol/vol). Thirty-two embryos were also exposed to 5uM trimethyltin chloride (positive control). Plates were sealed to prevent evaporation and foil covered to reduce light exposure and kept in a 28C incubator. Embryos were statically exposed until 120 hpf. At 24 hpf, embryos were assessed for photomotor response using a custom photomotor response analysis tool (PRAT) and for developmental toxicity endpoints (MO24: mortality at 24 hpf, DP: developmental progression, SM: spontaneous movement, and NC: notochord distortion). At 120 hpf, locomotor activity was measured using Viewpoint Zebralab and assessed for 18 endpoints. Zebrafish acquisition and analysis program (ZAAP), a custom program designed to inventory, acquire, and manage zebrafish data, was used to collect developmental endpoints as either present or absent (i.e., binary responses were recorded). If mortality occurred for an embryo (at either 24 or 120 hpf), the non-mortality endpoints were not measured.
SMILES,outcome,AC50
CC(COc1ccc(Oc2ccccc2)cc1)Oc1ccccn1 (stereo not given),inactive,
C[Si](Cn1cncn1)(c1ccc(F)cc1)c1ccc(F)cc1,,47 µM (active)
S=C1NCCN1,inactive,
CCC(=O)Nc1ccc(Cl)c(Cl)c1,inactive,
CN1COCN(Cc2cnc(Cl)s2)C1=N[N+](=O)[O-],inactive,
CCC(CC)Nc1c([N+](=O)[O-])cc(C)c(C)c1[N+](=O)[O-],inactive,
CCOC(=O)COc1cc(-c2nn(C)c(OC(F)F)c2Cl)c(F)cc1Cl,inactive,
CCOP(=S)(OCC)SCCSCC,inactive,
COP(=O)(OC)SCn1c(=O)oc2cc(Cl)cnc21,inactive,
CCOP(=S)(Oc1cnc(C(C)(C)C)nc1)OC(C)C (stereo not given),inactive,
CC[C@H](C)[C@H]1O[C@]2(C=C[C@@H]1C)C[C@@H]1C[C@@H](C/C=C(\C)[C@@H](O[C@H]3C[C@H](OC)[C@@H](O[C@H]4C[C@H](OC)[C@@H](NC)[C@H](C)O4)[C@H](C)O3)[C@@H](C)/C=C/C=C3\CO[C@@H]4[C@H](O)C(C)=C[C@@H](C(=O)O1)[C@]34O)O2,inactive,
COc1cc(OC)nc(Sc2cccc(Cl)c2C(=O)O)n1,inactive,
CN(C)NC(=O)CCC(=O)O,inactive,
CNC(=O)ON=C(SC)C(=O)N(C)C,inactive,
CCCCSP(=O)(SCCCC)SCCCC,inactive,
O=C(O)c1cc(Oc2ccc(C(F)(F)F)cc2Cl)ccc1[N+](=O)[O-],inactive,
CN(C)[C@@H]1C(=O)C(C(N)=O)=C(O)[C@@]2(O)C(=O)C3=C(O)c4c(O)cccc4[C@@](C)(O)[C@H]3[C@H](O)[C@@H]12,inactive,
CCNc1nc(Cl)nc(NC(C)(C)C#N)n1,inactive,
CNc1cnn(-c2cccc(C(F)(F)F)c2)c(=O)c1Cl,inactive,
Cc1ccn2nc(S(=O)(=O)Nc3c(F)cccc3F)nc2n1,inactive,

SMILES,outcome,AC50
O=c1ccc(=O)[nH][nH]1,inactive,
CCOP(=S)(OCC)OC(Cl)C(Cl)(Cl)Cl (stereo not given),inactive,
CC(=NC#N)N(C)Cc1ccc(Cl)nc1,inactive,
C=C(C)[C@H]1Cc2c(ccc3c2O[C@@H]2COc4cc(OC)c(OC)cc4[C@@H]2C3=O)O1,inactive,
CCOP(=S)(OCC)Oc1ccc([N+](=O)[O-])cc1,inactive,
CCC(=NOC/C=C/Cl)C1=C(O)CC(C2CCOCC2)CC1=O (stereo not given),inactive,
CC(C)=CC1C(C(=O)OCN2C(=O)C3=C(CCCC3)C2=O)C1(C)C (stereo not given),inactive,
Cc1nn(-c2cc(NS(C)(=O)=O)c(Cl)cc2Cl)c(=O)n1C(F)F,inactive,
CCCOCC(=Nc1ccc(Cl)cc1C(F)(F)F)n1ccnc1,inactive,
CC(C)[C@H](C(=O)O[C@H](C#N)c1cccc(Oc2ccccc2)c1)c1ccc(Cl)cc1,,4.07 µM (active)
CCOP(=O)(SC(C)CC)N1CCSC1=O (stereo not given),inactive,
CSC1=N[C@@](C)(c2ccccc2)C(=O)N1Nc1ccccc1,inactive,
CCOP(=O)(NC(C)C)Oc1ccc(SC)c(C)c1 (stereo not given),,61.8 µM (active)
CCOP(=S)(OCC)Oc1ccc2c(C)c(Cl)c(=O)oc2c1,inactive,
CSc1nnc(C(C)(C)C)c(=O)n1N,inactive,
CCOC(=O)CC(SP(=O)(OC)OC)C(=O)OCC (stereo not given),inactive,
CC(C)N(C(=O)SCC(Cl)=C(Cl)Cl)C(C)C,inactive,
CSc1nc(NC(C)C)nc(NC(C)C)n1,inactive,
COP(=O)(OC)OC(Br)C(Cl)(Cl)Br (stereo not given),inactive,
COc1ccc(C(=CC(=O)N2CCOCC2)c2ccc(Cl)cc2)cc1OC,,40.9 µM (active)
